Experimental data from PubChem BioAssay (NCI).
This is part of a sample that, as a whole, favours compounds with a hit. Of some 83,000 tested, about 20% had one in any assay.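 Growth was measured after 48 h exposure to one concentration of compound in 96-well plates. Values under 10 count as active.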 The source made the active and inactive calls.

How the values were obtained:
Experiment in all cases: NCI-60 one-dose screen, 48 h (100 = growth as untreated, 0 = no growth, -100 = all killed)
Details in all cases: 10 µM unless noted
NCI-H23 lung = system: NCI-H23 lung
NCI-H226 lung = system: NCI-H226 lung
NCI-H322M lung = system: NCI-H322M lung
HOP-62 NSCLC = system: HOP-62 NSCLC
NCI-H460 lung = system: NCI-H460 lung
HOP-92 NSCLC = system: HOP-92 NSCLC
NCI-H522 lung = system: NCI-H522 lung
A549/ATCC NSCLC = system: A549/ATCC NSCLC
786-0 renal = system: 786-0 renal
COLO 205 colon = system: COLO 205 colon

Measured: growth

CNC(=O)c1ccccc1Nc1nc(Nc2cc(OC)c(OC)c(OC)c2)ncc1Br
inactive: NCI-H226 lung 10.1% | HOP-92 NSCLC 53.6%
active: NCI-H23 lung -45.2% | NCI-H322M lung -23.2% | HOP-62 NSCLC -32.8% | NCI-H460 lung -36.9% | NCI-H522 lung -49.8% | A549/ATCC NSCLC -10.4% | 786-0 renal -18.1%

O=c1c2ccccc2c(=O)c2c1sc1c(=O)c3ccc(O)cc3c(=O)c12
active: NCI-H23 lung -38.8% | NCI-H226 lung -91.3% | NCI-H322M lung -95.9% | HOP-62 NSCLC -78.8% | NCI-H460 lung -73.1% | HOP-92 NSCLC -24.9% | NCI-H522 lung -64.5% | A549/ATCC NSCLC -55.1% | 786-0 renal -52.7%

CCN(CC)CCCN1C(=O)c2c(c(C)c3c(oc4ccc(O)cc43)c2C)C1=O
active: NCI-H226 lung -44.7% | NCI-H460 lung -25.9% | A549/ATCC NSCLC -76.8% | 786-0 renal -72.6%
inactive: NCI-H23 lung 92.7% | NCI-H322M lung 81.3% | HOP-62 NSCLC 89.9% | HOP-92 NSCLC 69.3% | NCI-H522 lung 80%

O=C(CCl)NNc1nccc(Nc2ccc(S(=O)(=O)Nc3ccncc3)cc2)n1
active: NCI-H522 lung -42.9%
inactive: NCI-H23 lung 40.5% | NCI-H226 lung 70.8% | NCI-H322M lung 64.4% | HOP-62 NSCLC 83.2% | NCI-H460 lung 27.9% | HOP-92 NSCLC 37.3% | A549/ATCC NSCLC 71.5% | 786-0 renal 24.1%

C[C@H](C(=O)N(CCc1ccc(Cl)c(Cl)c1)Cc1cncs1)[C@@H]1CC[C@H](C[C@H](C)n2cc(CN3CCC(c4ccc(Cl)cc4)CC3)nn2)O1
inactive: NCI-H23 lung 98.2% | NCI-H226 lung 85% | NCI-H322M lung 92.7% | HOP-62 NSCLC 101% | NCI-H460 lung 103% | HOP-92 NSCLC 106% | NCI-H522 lung 86.7% | A549/ATCC NSCLC 96.3% | 786-0 renal 93.2%

COc1ccc(NC(=O)Nc2ccc(OCCCCCC(=O)NO)cc2)cc1
inactive: NCI-H23 lung 98% | NCI-H226 lung 100% | NCI-H322M lung 94.7% | HOP-62 NSCLC 102% | NCI-H460 lung 96.3% | HOP-92 NSCLC 94% | NCI-H522 lung 68.1% | A549/ATCC NSCLC 90.3% | 786-0 renal 97.1%

Cc1ccc(/C=C/C(=O)c2cccc(OCCCOc3cccc(C(=O)/C=C/c4ccc(C)cc4)c3)c2)cc1
inactive: NCI-H23 lung 69.5% | NCI-H226 lung 77.5% | NCI-H322M lung 85.1% | HOP-62 NSCLC 102% | NCI-H460 lung 75.9% | HOP-92 NSCLC 92.5% | NCI-H522 lung 76.2% | A549/ATCC NSCLC 81.2% | 786-0 renal 57.9%

N#Cc1c(-c2ccccc2)nc(SCC(O)CN2CCOCC2)nc1N1CCOCC1 (stereo not drawn)
inactive: NCI-H23 lung 81.7% | NCI-H226 lung 80% | NCI-H322M lung 52.3% | HOP-62 NSCLC 48% | NCI-H460 lung 34% | HOP-92 NSCLC 30.7% | NCI-H522 lung 63.3% | A549/ATCC NSCLC 80.3% | 786-0 renal 38.1%

O=C(/C=C/c1ccccc1)c1ccc(Nc2nc(Nc3ccc(F)cc3)nc(Nc3ccc(Cl)cc3)n2)cc1
inactive: NCI-H23 lung 83.9% | NCI-H226 lung 96.1% | NCI-H322M lung 94.5% | HOP-62 NSCLC 102% | NCI-H460 lung 82.1% | HOP-92 NSCLC 48.1% | NCI-H522 lung 87.6% | A549/ATCC NSCLC 112% | 786-0 renal 86.8%

O=C(Nc1ncc(Cc2ccccc2)s1)c1ccc2c(c1)OCCCO2
inactive: NCI-H23 lung 29.1% | NCI-H226 lung 46.2% | NCI-H322M lung 45.4% | HOP-62 NSCLC 31.9% | NCI-H460 lung 15.2% | HOP-92 NSCLC 58.7% | A549/ATCC NSCLC 33.5% | 786-0 renal 36.3%
active: NCI-H522 lung -4.73%

CO[C@H]1CC(=O)n2c3ccccc3c3c4c(c5c6ccccc6n1c5c32)C(=O)NC4=O
inactive: NCI-H23 lung 63.3% | NCI-H226 lung 52.1% | NCI-H322M lung 63.5% | HOP-62 NSCLC 54.4% | NCI-H460 lung 29.1% | HOP-92 NSCLC 86.1% | NCI-H522 lung 58.9% | A549/ATCC NSCLC 57% | 786-0 renal 97.4%

CCN1C(=O)N(CC)C2C1NC(=S)N2/N=C/c1ccc(OC)cc1 (stereo not drawn)
inactive: NCI-H23 lung 74.9% | NCI-H226 lung 78.8% | NCI-H322M lung 79.4% | HOP-62 NSCLC 59.5% | NCI-H460 lung 26.1% | HOP-92 NSCLC 70.5% | NCI-H522 lung 16.8% | A549/ATCC NSCLC 41.7% | 786-0 renal 62.1% | COLO 205 colon 41.7%

CCOC(=O)C1=C(C)/C(=C\c2[nH]c(C)c(C(=O)OCC)c2C)N=C1C
inactive: NCI-H23 lung 80.2% | NCI-H226 lung 94.3% | NCI-H322M lung 93.5% | HOP-62 NSCLC 83.2% | NCI-H460 lung 102% | HOP-92 NSCLC 103% | NCI-H522 lung 75.4% | A549/ATCC NSCLC 86.7% | 786-0 renal 98.9%

CN1CCN(C(=S)SCCCCOc2cc(=O)oc3ccccc23)CC1
inactive: NCI-H23 lung 80.9% | NCI-H226 lung 67.1% | NCI-H322M lung 102% | HOP-62 NSCLC 79.6% | NCI-H460 lung 93.5% | HOP-92 NSCLC 67.5% | NCI-H522 lung 63.6% | A549/ATCC NSCLC 84.5% | 786-0 renal 96.9% | COLO 205 colon 86.4%

CSC(SC)=C(C#N)c1nc2ccccc2s1
inactive: NCI-H23 lung 58.3% | NCI-H226 lung 59% | NCI-H322M lung 79.4% | HOP-62 NSCLC 72.5% | NCI-H460 lung 57.7% | A549/ATCC NSCLC 74.8% | 786-0 renal 61.8% | COLO 205 colon 112%
active: HOP-92 NSCLC -12.8% | NCI-H522 lung 6.27%

O=C(CSc1nnc(-c2cc(-c3ccccc3)nc3ccccc23)n1-c1ccccc1)Nc1ccc(C(=O)/C=C/c2ccc(Cl)cc2)cc1
inactive: NCI-H23 lung 96.1% | NCI-H226 lung 91.4% | NCI-H322M lung 93.1% | HOP-62 NSCLC 93% | NCI-H460 lung 102% | HOP-92 NSCLC 82.1% | NCI-H522 lung 71.8% | A549/ATCC NSCLC 84.4% | 786-0 renal 96.3% | COLO 205 colon 99.6%

COc1ccc(C2=NN(C(C)=O)C(c3cn(-c4ccccc4)nc3-c3ccc(Cl)cc3)C2)cc1 (stereo not drawn)
inactive: NCI-H226 lung 33.6% | NCI-H322M lung 47.8% | HOP-92 NSCLC 18.1% | NCI-H522 lung 47.5% | A549/ATCC NSCLC 14.3%
active: NCI-H23 lung 9.25% | HOP-62 NSCLC -19.3% | NCI-H460 lung 5.58% | 786-0 renal -17.5% | COLO 205 colon 4.9%

O=C1Nc2ccccc2/C1=C\c1c[nH]c2ccc(Br)cc12
inactive: NCI-H23 lung 77.4% | NCI-H226 lung 34.9% | NCI-H322M lung 64.2% | HOP-62 NSCLC 56.5% | NCI-H460 lung 80.8% | HOP-92 NSCLC 64.6% | NCI-H522 lung 35.8% | A549/ATCC NSCLC 73.5% | 786-0 renal 109% | COLO 205 colon 57.5%

O=S(=O)(Oc1ccc(Br)cc1)c1ccc(Cl)cc1
inactive: NCI-H23 lung 89.4% | NCI-H226 lung 100% | NCI-H322M lung 97.3% | HOP-62 NSCLC 105% | NCI-H460 lung 110% | HOP-92 NSCLC 102% | NCI-H522 lung 97.4% | A549/ATCC NSCLC 101% | 786-0 renal 89.2% | COLO 205 colon 108%

O=C(CN1CCN(c2cc3c(cc2F)c(=O)c(C(=O)O)cn3C2CC2)CC1)N/N=C/c1ccco1
inactive: NCI-H23 lung 104% | NCI-H226 lung 94.1% | NCI-H322M lung 95% | HOP-62 NSCLC 82.8% | NCI-H460 lung 105% | HOP-92 NSCLC 87.9% | NCI-H522 lung 93.5% | A549/ATCC NSCLC 90.6% | 786-0 renal 96.4% | COLO 205 colon 102%

COc1ccc(Nc2ncccc2/C=C/C(=O)c2cc(OC)c(OC)c(OC)c2)cc1
active: NCI-H23 lung -8.11% | NCI-H226 lung -43.2% | HOP-62 NSCLC -19.2% | NCI-H460 lung -44.9% | HOP-92 NSCLC -33.8% | NCI-H522 lung -76.5% | A549/ATCC NSCLC -57.1% | 786-0 renal -64.2% | COLO 205 colon -77%
inactive: NCI-H322M lung 52%

CCc1ccc(CCC(=O)Nc2ncc(Cc3cc(Cl)ccc3Cl)s2)o1
inactive: NCI-H23 lung 48.4% | NCI-H226 lung 42.8% | NCI-H322M lung 36.7% | HOP-62 NSCLC 29.9% | NCI-H460 lung 10.3% | HOP-92 NSCLC 51.6% | A549/ATCC NSCLC 22.5% | 786-0 renal 30.5%
active: NCI-H522 lung 3.35% | COLO 205 colon 8.61%

CCN1C(=O)N(CC)C2C1NN=c1s/c(=C\c3ccc(C(F)(F)F)cc3)c(=O)n12 (stereo not drawn)
active: NCI-H460 lung 2.84% | NCI-H522 lung -10.5% | A549/ATCC NSCLC 5.31% | COLO 205 colon -6.59%
inactive: NCI-H23 lung 26.7% | NCI-H226 lung 60.8% | NCI-H322M lung 45.2% | HOP-62 NSCLC 39.1% | HOP-92 NSCLC 34.8% | 786-0 renal 24.9%

O=C(Cn1nnc2ccccc21)N/N=C/c1c[nH]c2ccccc12
inactive: NCI-H23 lung 71% | NCI-H226 lung 77% | NCI-H322M lung 80% | HOP-62 NSCLC 36.6% | NCI-H460 lung 21% | HOP-92 NSCLC 57.7% | NCI-H522 lung 18.1% | A549/ATCC NSCLC 49% | 786-0 renal 58% | COLO 205 colon 37.2%

Nc1nc(N)c(N=Nc2ccccc2)c(-c2ccccc2)n1
inactive: NCI-H23 lung 65.4% | NCI-H226 lung 55.4% | NCI-H322M lung 70.1% | HOP-62 NSCLC 46.9% | NCI-H460 lung 48.7% | HOP-92 NSCLC 38.8% | NCI-H522 lung 49.2% | A549/ATCC NSCLC 63.8% | 786-0 renal 60.7% | COLO 205 colon 65.8%

O=[N+]([O-])c1ccc(-c2cn3nc(-c4c[nH]c5ccccc45)sc3n2)cc1
inactive: NCI-H23 lung 88.1% | NCI-H226 lung 90.8% | NCI-H322M lung 84.9% | HOP-62 NSCLC 94.6% | NCI-H460 lung 98% | HOP-92 NSCLC 102% | NCI-H522 lung 80.7% | A549/ATCC NSCLC 86.9% | 786-0 renal 103% | COLO 205 colon 108%
